Data as given in PubChem BioAssay (Tox21).
Inconclusive results are not listed. Activity calls are given as the source filed them. Unless noted, calls follow the shape of the dose curve; as a rule, active = well fitted curve in the direction sought with a large enough effect in the repeat runs; inconclusive = weak or mixed curves; inactive = no such curve, though single readings can be large; an effect the other way counts as inactive or inconclusive.

Tests used:
[1] = qHTS assay to identify small molecule agonists of the hypoxia (HIF-1) signaling pathway - cell viability counter screen (AID 1224844; calls by dose curve; also: nearly all actives have a fitted effect of over 50% in size)
How it was run: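 HRE-bla ME-180; 0.5% dFBS; cpd 17 h, 37C, 5% CO2; CellTiter-Glo lum., 30 min RT, post-FRET read, same wells.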

[2] = qHTS assay to identify small molecule agonists of H2AX (AID 1224845; active = well fitted activation curve with a large enough effect in the signal ratio in the repeat runs, not every such curve was filed as active; the % refers to the signal ratio)
How it was run: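 Wild-type CHO-K1 cells, plated overnight, exposed 3hr at 37C to 15 concentrations (0.76% DMSO final). Lysed, then HTRF anti-pH2AX (S139) cryptate and anti-H2AX-d2 antibodies, 24 hr room temperature; 665/620 nm emission read.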

[3] = qHTS assay to identify small molecule agonists of the hypoxia (HIF-1) signaling pathway (AID 1224846; active = well fitted activation curve with a large enough effect in the signal ratio in the repeat runs, not every such curve was filed as active; the % refers to the signal ratio)
How it was run: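 Reporter induction in HRE-bla ME-180 cells is taken as agonism: cells sit 5 hrs after plating, receive compounds or DMSO only, incubate 17 hrs at 37C under 5% CO2, and are loaded with CCF4-AM for beta-lactamase FRET measurement.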

[4] = qHTS assay to identify small molecule agonists of H2AX - cell viability counter screen (AID 1224847; calls by dose curve; also: top concentration of the series differs between compounds; nearly all actives have a fitted effect of over 30% in size)
How it was run: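 Cells plated first: CHO-K1, 1000 per well in 10% FBS medium, incubated overnight at 37C. Then 15-point compound titration added (final DMSO 0.76%) for 3 hr. Finally CellTiter-Glo added and luminescence read.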

[5] = qHTS RealTime-Glo MT Cell Viability Assay in HepG2 cells - 24 hour (AID 1224867); also: nearly all actives have a fitted effect of over 50% in size
How it was run: (§1)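 Luminescence read-out: viable HepG2 cells reduce a prosubstrate to a NanoLuc substrate, giving a signal proportional to live cell number. Reads taken at 0, 8, 16, 24, 32 and 40 h of compound exposure at 37 C.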

[6] = qHTS RealTime-Glo MT Cell Viability Assay in HEK293 cells - 32 hour (AID 1224868); also: nearly all actives have a fitted effect of over 50% in size; also: potency is read from the fitted curve at half-maximal effect
How it was run: (§2)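 Nonlytic real-time viability readout: viable cells convert prosubstrate to NanoLuc substrate, giving luminescence proportional to live cell number. HEK293, 600 cells/well, compound added after 5 h, continuous culture at 37 C.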

[7] = A CellTox Green Cytotoxicity Assay to monitor cytotoxicity in HEK293 cells - 0 hour (AID 1224869); also: nearly all actives have a fitted effect of over 50% in size
How it was run: (§3)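 Tox21 screen in HEK293: membrane-impermeant cyanine dye fluoresces on binding dead-cell DNA; compound pinned 5 h post-seeding, plates held at 37 C, signal read repeatedly through 40 h.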

[8] = qHTS RealTime-Glo MT Cell Viability Assay in HepG2 cells - 40 hour (AID 1224870); also: nearly all actives have a fitted effect of over 50% in size
How it was run: (§4)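 HepG2 cells (600/well) mixed with RealTime-Glo MT reagent, settled 5 h at 37 C/5% CO2 before compound addition. Nonlytic NanoLuc luminescence from viable-cell prosubstrate reduction read repeatedly during 40 h treatment at 37 C.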

[9] = A CellTox Green Cytotoxicity Assay to monitor cytotoxicity in HEK293 cells - 40 hour (AID 1224871); also: nearly all actives have a fitted effect of over 45% in size
How it was run: as §3

[10] = qHTS RealTime-Glo MT Cell Viability Assay in HEK293 cells - 16 hour (AID 1224872); also: nearly all actives have a fitted effect of over 50% in size; also: potency is read from the fitted curve at half-maximal effect
How it was run: as §2

[11] = qHTS RealTime-Glo MT Cell Viability Assay in HepG2 cells - 8 hour (AID 1224873); also: nearly all actives have a fitted effect of over 55% in size
How it was run: as §4

[12] = qHTS RealTime-Glo MT Cell Viability Assay in HEK293 cells - 40 hour (AID 1224874); conditions: RealTime-Glo luminescence; max response: active compounds read low; also: nearly all actives have a fitted effect of over 50% in size; also: potency is read from the fitted curve at half-maximal effect
How it was run: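 HEK293 + NanoLuc + prosubstrate, 600 cells/well; 5 h, 37 C/5% CO2; compound 23 nL in DMSO by pintool; 37 C; luminescence read at 0, 8, 16, 24, 32 and 40 h time points.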

[13] = A CellTox Green Cytotoxicity Assay to monitor cytotoxicity in HepG2 cells - 16 hour (AID 1224876); also: nearly all actives have a fitted effect of over 45% in size
How it was run: (§5)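 Measurements at 0, 8, 16, 24, 32 and 40 h of treatment captured CellTox Green fluorescence in HepG2 cells that had been co-plated with reagent and preincubated 5 h at 37 C/5% CO2.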

[14] = qHTS RealTime-Glo MT Cell Viability Assay in HepG2 cells - 32 hour (AID 1224877); also: nearly all actives have a fitted effect of over 55% in size
How it was run: as §1

[15] = A CellTox Green Cytotoxicity Assay to monitor cytotoxicity in HepG2 cells - 24 hour (AID 1224878); also: nearly all actives have a fitted effect of over 45% in size
How it was run: as §5

[16] = A CellTox Green Cytotoxicity Assay to monitor cytotoxicity in HepG2 cells - 40 hour (AID 1224879); also: nearly all actives have a fitted effect of over 40% in size
How it was run: as §5

[17] = target: Thyrotropin receptor (Homo sapiens) (UniProt P16473); assay: qHTS assay to identify small molecule agonists of the thyroid stimulating hormone receptor (TSHR) signaling pathway (AID 1224843; calls by dose curve; also: nearly all actives have a fitted effect of over 45% in size)
Chain of Thyrotropin receptor (Homo sapiens) (P16473 whole entry, looked up): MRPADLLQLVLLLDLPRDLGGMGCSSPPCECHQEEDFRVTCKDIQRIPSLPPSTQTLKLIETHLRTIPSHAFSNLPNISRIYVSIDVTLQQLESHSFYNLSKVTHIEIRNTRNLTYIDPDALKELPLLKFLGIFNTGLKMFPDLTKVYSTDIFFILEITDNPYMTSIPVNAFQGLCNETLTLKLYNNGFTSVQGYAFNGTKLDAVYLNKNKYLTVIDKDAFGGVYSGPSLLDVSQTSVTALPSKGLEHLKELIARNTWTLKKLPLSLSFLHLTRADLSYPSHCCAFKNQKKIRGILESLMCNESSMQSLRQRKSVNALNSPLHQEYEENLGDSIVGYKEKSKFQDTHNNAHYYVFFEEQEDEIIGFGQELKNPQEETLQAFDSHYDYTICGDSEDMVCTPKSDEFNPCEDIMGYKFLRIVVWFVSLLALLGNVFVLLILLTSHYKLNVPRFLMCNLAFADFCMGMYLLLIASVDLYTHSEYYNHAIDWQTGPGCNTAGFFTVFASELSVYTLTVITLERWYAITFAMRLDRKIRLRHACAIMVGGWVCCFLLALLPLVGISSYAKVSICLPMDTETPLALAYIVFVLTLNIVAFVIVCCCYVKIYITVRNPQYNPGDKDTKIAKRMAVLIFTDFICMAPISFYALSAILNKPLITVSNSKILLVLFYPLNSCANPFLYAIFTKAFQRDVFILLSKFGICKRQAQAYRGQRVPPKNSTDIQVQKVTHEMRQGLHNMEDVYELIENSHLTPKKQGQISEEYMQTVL
How it was run: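 HEK293/TSHR, 800 cells/well; cpd 30 min RT; add cAMP-d2 + anti-cAMP-cryptate, 1 h RT; fluorescence read on plate reader. 15-pt titration, n=3.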

[18] = qHTS assay to identify small molecule antagonists of the estrogen related receptor (ERR) signaling pathway from Tox21 library (AID 1224848); also: nearly all actives have a fitted effect of over 50% in size; also: potency is read from the fitted curve at half-maximal effect
How it was run: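 Compounds dissolved in DMSO are pin-transferred onto ERR reporter cells (2,000 per well) that have settled for 6 h at 37 C. Plates then incubate 18 h at 37 C before ONE-Glo luciferase reagent and a luminescence read 30 min later.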

[19] = qHTS assay to identify small molecule agonists of the estrogen related receptor (ERR) signaling pathway from Tox21 library (AID 1224849; calls by dose curve; also: nearly all actives have a fitted effect of over 15% in size); conditions: ERR reporter cell line, ONE-Glo luciferase, 18 h; at 92.4 µM (top of the series) unless noted
How it was run: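 Tox21 compounds tested for ERR agonism in an NTP reporter cell line: 18 h treatment at 37 C, then ONE-Glo luminescence.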

[20] = A CellTox Green Cytotoxicity Assay to monitor cytotoxicity in HEK293 cells - 24 hour (AID 1224875); also: nearly all actives have a fitted effect of over 45% in size
How it was run: as §3
% is scaled to controls: 0 for no effect and ±100 for the full control effect.

C(/C=C/C=C/Nc1ccccc1)=Nc1ccccc1
inactive: Potency [1] | Potency [2] | outcome [3] | Potency [4] | outcome [5] | Potency [6] | Potency [7] | Potency [8] | Potency [9] | Potency [10] | outcome [11] | max response [12] -15.7% | Potency [13] | Potency [14] | Potency [15] | Potency [16]

N#CCCCC(C#N)CCC#N (stereo not given)
inactive: Potency [17] | Potency [2] | Potency [4] | Potency [18] | activity change, positive = activation [19] 0.869% | outcome [5] | Potency [7] | Potency [8] | Potency [9] | Potency [10] | outcome [11] | max response [12] 17.1% | Potency [13] | Potency [14] | Potency [15] | Potency [16]

Clc1cc(Cl)c2c(c1)N=C1CCCCCN1C2
active: Potency [10] 21.3 µM | Potency [12] 23.9 µM
inactive: Potency [1] | Potency [2] | outcome [3] | Potency [18] | activity change, positive = activation [19] 2.85% [at 42.5 µM] | outcome [5] | Potency [7] | Potency [8] | Potency [9] | outcome [11] | Potency [20] | Potency [13] | Potency [14] | Potency [15] | Potency [16]

CC(=O)Oc1cccc2c1C(=O)c1c(OC(C)=O)cc(C(=O)O)cc1C2=O
active: Potency [18] 23.7 µM
inactive: Potency [17] | Potency [4] | activity change, positive = activation [19] -46.2% [at 42.5 µM] | outcome [5] | Potency [6] | Potency [7] | Potency [8] | Potency [9] | Potency [10] | outcome [11] | max response [12] -10.8% | Potency [13] | Potency [14] | Potency [15] | Potency [16]

COC(=O)Cc1cccc2ccccc12
inactive: Potency [1] | Potency [2] | outcome [3] | Potency [4] | outcome [5] | Potency [6] | Potency [7] | Potency [8] | Potency [9] | Potency [10] | outcome [11] | max response [12] -1.93% | Potency [20] | Potency [13] | Potency [14] | Potency [15] | Potency [16]

C1=COCCC1
inactive: Potency [1] | Potency [2] | outcome [3] | Potency [4] | outcome [5] | Potency [6] | Potency [7] | Potency [9] | Potency [10] | outcome [11] | max response [12] 1.01% | Potency [20] | Potency [14] | Potency [15]

O=C(OC1C[C@H]2CC[C@@H](C1)[N+]21CCCC1)C(O)(c1ccccc1)c1ccccc1 (stereo not given in full)
inactive: Potency [17] | Potency [2] | Potency [4] | outcome [5] | Potency [6] | Potency [7] | Potency [8] | Potency [9] | Potency [10] | outcome [11] | max response [12] 0.515% | Potency [13] | Potency [14] | Potency [15] | Potency [16]

COc1ccnc2c1CCCCC2S(=O)c1nc2ccccc2[nH]1 (stereo not given)
active: Potency [6] 7.56 µM | Potency [10] 9.52 µM | Potency [12] 7.56 µM
inactive: Potency [17] | outcome [3] | Potency [4] | outcome [5] | Potency [7] | Potency [8] | Potency [9] | outcome [11] | Potency [20] | Potency [13] | Potency [14] | Potency [15] | Potency [16]

CO[C@@H]1[C@@H](O[C@@H]2O[C@H](C)[C@@H](O[C@H]3C[C@@](C)(O)[C@@H](O)[C@H](C)O3)[C@H](N(C)C)[C@H]2O)[C@@H](CC=O)C[C@@H](C)[C@@H](O[C@@H]2CC[C@H](N(C)C)[C@@H](C)O2)/C=C/C=C/C[C@@H](C)OC(=O)C[C@H]1OC(C)=O
inactive: Potency [1] | Potency [2] | outcome [3] | Potency [4] | outcome [5] | Potency [6] | Potency [7] | Potency [8] | Potency [9] | Potency [10] | outcome [11] | max response [12] 1.04% | Potency [20] | Potency [13] | Potency [14] | Potency [15] | Potency [16]

CC(CN=Cc1ccccc1O)N=Cc1ccccc1O (stereo not given)
inactive: Potency [1] | Potency [2] | outcome [3] | Potency [4] | outcome [5] | Potency [6] | Potency [7] | Potency [9] | Potency [10] | outcome [11] | max response [12] 0.376% | Potency [20] | Potency [13] | Potency [14] | Potency [15] | Potency [16]

COC(=O)C(C)(C)C
inactive: Potency [17] | Potency [4] | Potency [18] | activity change, positive = activation [19] -7.89% | outcome [5] | Potency [7] | Potency [9] | outcome [11] | max response [12] -22.6% | Potency [20] | Potency [13] | Potency [14] | Potency [15] | Potency [16]

O=C(OCCOCCOCCOC(=O)c1ccccc1)c1ccccc1
inactive: Potency [1] | Potency [2] | outcome [3] | outcome [5] | Potency [7] | Potency [8] | Potency [9] | Potency [10] | outcome [11] | max response [12] 13.2% | Potency [20] | Potency [13] | Potency [14]

CCOCCn1c(N2CCCN(C)CC2)nc2ccccc21
inactive: Potency [1] | Potency [2] | outcome [3] | Potency [4] | outcome [5] | Potency [6] | Potency [7] | Potency [9] | Potency [10] | outcome [11] | max response [12] -3.4% | Potency [13] | Potency [14] | Potency [15] | Potency [16]

Cc1c(Cl)cccc1Nc1ccccc1C(=O)O
inactive: Potency [17] | Potency [2] | Potency [4] | outcome [5] | Potency [7] | Potency [8] | Potency [9] | outcome [11] | max response [12] -5.01% | Potency [20] | Potency [13] | Potency [14] | Potency [15]

CCCCOC(=O)C(C)Oc1ccc(Oc2ccc(C(F)(F)F)cn2)cc1 (stereo not given)
inactive: Potency [1] | Potency [2] | outcome [3] | Potency [4] | outcome [5] | Potency [6] | Potency [7] | Potency [8] | Potency [9] | outcome [11] | max response [12] -1.23% | Potency [20] | Potency [14] | Potency [15] | Potency [16]
